An excerpt weighted towards active compounds, which were near 8% of everything screened.
HT1080 IDH1KD tx: qHTS for induction of synthetic lethality in tumor cells producing 2HG: qHTS for the HT-1080-IDH1KD cell line. HT-1080 IDH1 knockdown viability, ATP luminescence, 48 h. Potency, µM (titrated, usually from 46.1 µM), hits mostly cytotoxic. 360,000 tested, 2% active
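Cytotoxicity counter-line: IDH1KD HT-1080, 48 h, CellTiter-Glo. Curves classed by r2, magnitude and activity.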
SW480 rereplic: A quantitative high throughput screen for small molecules that induce DNA re-replication in SW480 colon adenocarcinoma cells. SW480 DNA re-replication, Hoechst DNA content imaging, 48 h. Potency, µM (top dose mostly 46.1 µM), usual class: activators. 340,000 tested, 1.8% active. AID 624297, 2012; also: nearly all actives have a fitted effect of over 55% in size
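250 cells/well; 23 nL cpd via pin tool; 48 hr, 37 C, 5% CO2; Hoechst 40 min; imager read of total nuclear intensity, ex 405/em 500-530 nm.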
HT1080-NT tox: qHTS for induction of synthetic lethality in tumor cells producing 2HG: qHTS for the HT-1080-NT fibrosarcoma cell line. AID 686970, 2013. Potency, µM (series often up to 46.1 µM), most hits filed as cytotoxic. 360,000 tested, 1.6% active. HT-1080-NT fibrosarcoma viability, CellTiter-Glo ATP luminescence, 48 h;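 also: NT is the 2HG producing partner of a matched IDH1 knockdown line; nearly all actives have a fitted effect of over 55% in size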
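Viability by CellTiter-Glo luminescence after 48 h compound exposure at 37C of HT-1080-NT cells (750/well, RPMI, 5% FBS). % activity scaled between DMSO wells and medium-only wells, then curve-fitted and categorized by curve class.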
KB-V1 MDR tox: qHTS assay for MDR1-selective chemotherapeutics: Primary screen using the drug-selected MDR subline cells KB-V1 | KB-V1 MDR cells viability, CellTiter-Glo, 72 h | Potency, µM (top dose mostly 46.1 µM), usual class: cytotoxic | 400,000 tested, 3.4% active | AID 1347076, 2019; also: nearly all actives have a fitted effect of over 60% in size
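Luminescent ATP read-out (CellTiter-Glo, 10 min) measures survival of drug-selected KB-V1 MDR cells after 72 h, 37 degrees C compound exposure. Medium: phenol-red-free DMEM, 10% FBS. Values from fitted concentration-response curves.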
MCF10A rereplic: A quantitative high throughput screen for small molecules that induce DNA re-replication in MCF 10a normal breast cells | MCF 10A DNA re-replication, Hoechst nuclear intensity, 48 h | Potency, µM (titrated, usually from 46.1 µM), hits mostly activators | 350,000 tested, 2.9% active | AID 624296, 2012; also: nearly all actives have a fitted effect of over 50% in size
KB-3-1 cytotox: qHTS assay for MDR1-selective chemotherapeutics: Primary screen using the parental adenocarcinoma cell KB-3-1. KB-3-1 viability, CellTiter-Glo ATP luminescence, 72 h. Potency, µM (doses to about 46.1 µM), most hits filed as cytotoxic. 400,000 tested, 1.4% active; also: nearly all actives have a fitted effect of over 60% in size
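Cytotoxicity in the drug-sensitive parental line KB-3-1 was scored as loss of CellTiter-Glo luminescence following 72 h incubation with compound. Values come from curve fitting of normalized concentration-response data.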
Each line names hits and unclear results; the compound was inactive in the other large screens; ! = a repeat was not active. Calls follow the shape of the dose curve; as a rule, active = well fitted curve in the direction sought with a large enough effect; inconclusive = small, poorly fitted or top-dose-only effect, or another doubt; inactive = no such curve, though single readings can be large; an effect the other way counts as inactive or inconclusive.

CSc1ccc(Cn2c(C)c(C(=O)NCCC#N)sc2=O)cc1	HT1080 IDH1KD tx inconclusive, KB-V1 MDR tox 14.6µM, KB-3-1 cytotox inconclusive (no result: SW480 rereplic, MCF10A rereplic)
CC(C)CCNC(=O)CN1C(=O)COc2ccc(S(=O)(=O)N3CCOCC3)cc21	none (no result: HT1080 IDH1KD tx, SW480 rereplic, HT1080-NT tox, MCF10A rereplic)
CCc1ccc(CN(Cc2cccnc2)C(=O)/C=C/c2ccc(OC)cc2)cc1	HT1080 IDH1KD tx inconclusive, HT1080-NT tox inconclusive, KB-V1 MDR tox inconclusive, MCF10A rereplic 18.4µM
Cc1cc([N+](=O)[O-])ccc1NC(=O)c1cc2ccccc2o1	SW480 rereplic inconclusive, KB-V1 MDR tox inconclusive, KB-3-1 cytotox inconclusive
CCCCN(C(=O)CSc1nc2ccccc2n1CC)C1CCS(=O)(=O)C1 (stereo not given)	KB-V1 MDR tox 5.8µM
Brc1ccc(CN2CCc3nc(Nc4ccccc4)ncc3C2)s1	none (no result: HT1080 IDH1KD tx, SW480 rereplic, HT1080-NT tox, MCF10A rereplic)
COc1ccc(NC(=O)c2sc(=O)n(Cc3ccc(SC)cc3)c2C)cc1OC	KB-V1 MDR tox inconclusive (no result: SW480 rereplic, MCF10A rereplic)
CCOC(=O)C1C(C(=O)OCC)C1(c1ccccc1)c1ccccc1 (stereo not given)	KB-V1 MDR tox 10.3µM, MCF10A rereplic inconclusive
COc1ccc(NC(=O)c2oc3ccccc3c2NC(=O)c2cc(=O)c3c(C)cc(C)cc3o2)cc1	none (no result: HT1080 IDH1KD tx, SW480 rereplic, HT1080-NT tox, MCF10A rereplic)
CC(=O)c1cccc(S(=O)(=O)N2CCN(c3ccccc3F)CC2)c1	none
CCCCNC(=O)C1(C)CCCCN1C(=O)c1ccc2c(c1)CCO2 (stereo not given)	none (no result: SW480 rereplic, MCF10A rereplic)
CCNC(=O)c1c(NC(=O)c2cc(-c3cc(C)cc(C)c3O)n[nH]2)sc2c1CCCC2	MCF10A rereplic 6.5µM
CSc1ccc(/C=N/Nc2nc(C)cc(=O)[nH]2)cc1	none
COc1ccc(NC(=O)c2sc(=O)n(Cc3cccc(C(F)(F)F)c3)c2C)cc1OC	HT1080 IDH1KD tx inconclusive, KB-V1 MDR tox inconclusive, KB-3-1 cytotox 8.2µM (no result: SW480 rereplic, MCF10A rereplic)
CCc1[nH]nc(C(=O)NC2CCCN(Cc3ccccc3F)C2)c1C (stereo not given)	none
COc1ccc(-c2cc(-c3ccc(O)cc3)nc(N)c2C#N)cc1	MCF10A rereplic inconclusive
Cc1ccc2[nH]c(=O)c(-c3nc4ccccn4c3NCc3ccco3)cc2c1	HT1080 IDH1KD tx inconclusive, HT1080-NT tox inconclusive, KB-V1 MDR tox 8.2µM
Cc1[nH]c2ccccc2c1C(=O)CCl	HT1080 IDH1KD tx inconclusive, SW480 rereplic 13µM, HT1080-NT tox inconclusive, KB-V1 MDR tox inconclusive, MCF10A rereplic 10.3µM
O=C(COc1ccc(Cl)cc1Cl)N/N=C/C1CC=CCC1 (stereo not given)	none
COc1ccc(S(=O)(=O)N2CCCCC2)cc1NC(=O)CN(Cc1ccco1)Cc1ccco1	KB-V1 MDR tox inconclusive, MCF10A rereplic 21µM
CCCCn1cnc2c(SCc3ccc(Br)cc3)nc(N)nc21	HT1080 IDH1KD tx 16.4µM, HT1080-NT tox 14.6µM, MCF10A rereplic inconclusive
CCOc1ccc(CCNC(=O)CCNC(=O)c2ccccc2Cl)cc1OCC	none
Cc1nc2nc(NC(=O)C(C)(C)C)[nH]n2c(=O)c1Cc1ccccc1	none (no result: HT1080 IDH1KD tx, SW480 rereplic, HT1080-NT tox, MCF10A rereplic)
COc1ccccc1NS(=O)(=O)c1ccc2oc(SCc3ccc(C#N)cc3)nc2c1	KB-V1 MDR tox 9.2µM

From PubChem
